Experimental findings from ChEMBL document CHEMBL4303097 (2020) are described below.

Over roughly 1,500 compounds, “Inhibition index” has its median near 0.17; the highest 2% begin near 1.3. The list comes from a sample in which the highest values are over-represented; it also holds similar structures and randomly drawn compounds.

In the assay the test system is SARS-CoV-2. The experiment in a line: Inhibition of cell viability relative to arbidol control (inhibition index > 1 indicates higher activity) measured by fluorescence (OD590nm) in Vero E6 cells infected with SARS-CoV-2 (strain BavPat1) at MOI 0.002 after 72hrs. Type of assay: functional, Chlorocebus sabaeus, Vero C1008.
`CC[C@H]1OC(=O)[C@H](C)[C@@H](O[C@H]2C[C@@](C)(OC)[C@@H](O)[C@H](C)O2)[C@H](C)[C@@H](O[C@@H]2O[C@H](C)C[C@H](N(C)C)[C@H]2O)[C@](C)(O)C[C@@H](C)C(=O)[C@H](C)[C@@H](O)[C@]1(C)O` [ERYTHROMYCIN] came in with an Inhibition index of 0.0005254.
Compound `CC(C)OC(=O)CCC/C=C\C[C@H]1[C@H](CC[C@@H](O)CCc2ccccc2)[C@@H](O)C[C@H]1O` gave an Inhibition index of 0.1555.
Consider `Cl.OC(c1cc(C(F)(F)F)nc2c(C(F)(F)F)cccc12)C1CCCCN1` (stereo not given) [MEFLOQUINE HYDROCHLORIDE], for which the Inhibition index is recorded as -0.1263.
Consider `CC(=O)S[C@@H]1CC2=CC(=O)CC[C@]2(C)[C@H]2CC[C@@]3(C)[C@@H](CC[C@@]34CCC(=O)O4)[C@H]12` [SPIRONOLACTONE], for which the Inhibition index worked out at 0.4829.
Compound `CCN(CC)CCNC(=O)c1ccc(N)cc1.Cl` [PROCAINAMIDE HYDROCHLORIDE] registered an Inhibition index of 0.2557.
In the case of `C[C@]12CCC(=O)C=C1C=C[C@@H]1[C@@H]2CC[C@@]2(C)[C@H]1CC[C@@]2(O)CCC(=O)[O-].[K+]` [CANRENOATE POTASSIUM], the Inhibition index was 0.2042.
In turn, `CN(C)CCc1c[nH]c2ccc(Cn3cncn3)cc12.O=C(O)c1ccccc1` [RIZATRIPTAN BENZOATE] yielded an Inhibition index of 0.7991.
`CCc1c(C)[nH]c2c1C(=O)C(CN1CCOCC1)CC2.Cl` (stereo not drawn) [MOLINDONE HYDROCHLORIDE] had an Inhibition index of 0.4807.
For `CC(C(=O)O)c1ccc(N2CC=CC2)c(Cl)c1` (stereo not drawn) [PIRPROFEN] the value was 0.2333; for `CC(=O)O[C@]1(C(C)=O)CC[C@H]2[C@@H]3C=C(Cl)C4=CC(=O)C5CC5[C@]4(C)[C@H]3CC[C@@]21C` (stereo not given in full), 0.4824.
With `CNCC(O)c1ccc(O)c(O)c1.Cl` (stereo not given) [RACEPINEPHRINE HYDROCHLORIDE], the Inhibition index turned out to be 0.3358.
Compound `COCCc1ccc(OCC(O)CNC(C)C)cc1.COCCc1ccc(OCC(O)CNC(C)C)cc1.O=C(O)C(O)C(O)C(=O)O` (stereo not given) [METOPROLOL TARTRATE] returned an Inhibition index of 0.03331.
`CCCCOc1ccc(C(=O)CCN2CCCCC2)cc1.Cl` [DYCLONINE HYDROCHLORIDE]: the Inhibition index turned out to be 1.119.
Next, `Cl.O=C1CC2(CCCC2)CC(=O)N1CCCCN1CCN(c2ncccn2)CC1` [BUSPIRONE HYDROCHLORIDE]: 1.176.
As for `C#CCN(C)[C@H](C)Cc1ccccc1.Cl` [SELEGILINE HYDROCHLORIDE], the Inhibition index worked out at 0.2358.
With `CC1(C)O[C@@H]2C[C@H]3[C@@H]4CCC5=CC(=O)C=C[C@]5(C)[C@H]4[C@@H](O)C[C@]3(C)[C@]2(C(=O)CO)O1` [DESONIDE], the Inhibition index turned out to be 1.58.
Take `Cc1ccc(/C(=C\CN2CCCC2)c2ccccn2)cc1.Cl`: the Inhibition index stood at 0.8569.
`CC(C)(C)NC(=O)[C@H]1CC[C@H]2[C@@H]3CC[C@H]4NC(=O)C=C[C@]4(C)[C@H]3CC[C@]12C` [FINASTERIDE] showed an Inhibition index of 0.2658.
For `CCc1ccc(C(=O)C(C)CN2CCCCC2)cc1.Cl` (stereo not given) the value was 1.254; for `CC(C)NCC(O)c1cc(O)cc(O)c1.CC(C)NCC(O)c1cc(O)cc(O)c1.O=S(=O)(O)O` (stereo not given) [METAPROTERENOL SULFATE], 0.06285.
With `C=C[C@H]1CN2CC[C@H]1C[C@@H]2[C@@H](O)c1ccnc2ccc(OC)cc12.Cl.O`, the Inhibition index was 1.411.
On to `C[C@]12C=CC(=O)C=C1CC[C@@H]1[C@@H]2[C@@H](O)C[C@@]2(C)[C@H]1CC[C@]2(O)C(=O)CO` [PREDNISOLONE], for which the Inhibition index was 0.3132.
Consider `N=C(N)NCCN1CCCCCCC1.N=C(N)NCCN1CCCCCCC1.O=S(=O)(O)O` [GUANETHIDINE SULFATE], for which the Inhibition index was found to be 0.04902.
For `CC(=O)O[C@H]1C[C@@H]2CC[C@@H]3[C@H](CC[C@@]4(C)[C@H]3C[C@H]([N+]3(C)CCCCC3)[C@@H]4OC(C)=O)[C@@]2(C)C[C@@H]1[N+]1(C)CCCCC1.[Br-].[Br-]` [PANCURONIUM BROMIDE] the value was 0.06422; for `CCCC1O[C@@H]2C[C@H]3[C@@H]4CCC5=CC(=O)C=C[C@]5(C)[C@H]4[C@@H](O)C[C@]3(C)[C@]2(C(=O)CO)O1` (stereo partly drawn) [BUDESONIDE], 0.726; for `CC[C@H](C)C(=O)O[C@H]1C[C@H](O)C=C2C=C[C@H](C)[C@H](CC[C@@H](O)C[C@@H](O)CC(=O)O)[C@H]21` [PRAVASTATIN], 0.3233.
Compound `CCOCCn1c(N2CCCN(C)CC2)nc2ccccc21.O=C(O)/C=C/C(=O)O.O=C(O)/C=C/C(=O)O` [EMEDASTINE DIFUMARATE] yielded an Inhibition index of 0.1648.
Regarding `COC(c1ccccc1)(c1ccccc1)C(Oc1nc(C)cc(C)n1)C(=O)O` (stereo not given), the Inhibition index came to 1.459.
`CC(Cc1ccccc1)NCCC(c1ccccc1)c1ccccc1.CC(O)C(=O)O` (stereo not given) yielded an Inhibition index of -0.1094.
Compound `O=C1Nc2ccc(Cl)cc2[C@@](C#CC2CC2)(C(F)(F)F)O1` [EFAVIRENZ] came in with an Inhibition index of -0.107.
Take `O.O=P(O)(O)C(O)(Cc1cccnc1)P(=O)(O)O`: the Inhibition index was determined as 0.3004.
Next, `CC(C)(C)C(=O)OCOC(=O)[C@@H]1N2C(=O)[C@@H](NC(=O)[C@H](N)c3ccccc3)[C@H]2SC1(C)C` [PIVAMPICILLIN]: 0.3125; `CCOC(=O)NNc1nncc2ccccc12.Cl` [TODRALAZINE HYDROCHLORIDE]: -0.005099.
As to `Cl.Cl.Fc1ccc(C(OCCN2CCN(CCCc3ccccc3)CC2)c2ccc(F)cc2)cc1`, the Inhibition index amounted to -0.1375.
`CC[C@@H]([C@H](C)O)n1ncn(-c2ccc(N3CCN(c4ccc(OC[C@@H]5CO[C@@](Cn6cncn6)(c6ccc(F)cc6F)C5)cc4)CC3)cc2)c1=O.O` returned an Inhibition index of 0.639.
In turn, `O=C1O[C@H]([C@@H](O)CO)C(O)=C1O` [ASCORBIC ACID] yielded an Inhibition index of 0.2513.
With `CC(C)NCC(O)c1ccc2ccccc2c1.Cl` (stereo not given), the Inhibition index was determined as 0.8858.
In the case of `CCCCc1cc2ccccc2c(OCCN(C)C)n1.Cl` [DIMETHISOQUIN HYDROCHLORIDE], the Inhibition index worked out at -0.1351.
Regarding `C[C@@H](O)[C@H]1C(=O)N2C(C(=O)O)=C(SCCNC=N)C[C@H]12` [IMIPENEM ANHYDROUS], the Inhibition index amounted to 0.0698.
With `C/C(=C(/CCO)SSCC1CCCO1)N(C=O)Cc1cnc(C)nc1N.Cl` (stereo not given), the Inhibition index stood at 1.385.
In turn, `Brc1c(NC2=NCCN2)ccc2nccnc12.O=C(O)C(O)C(O)C(=O)O` registered an Inhibition index of 0.355.
`CC[C@H]1OC(=O)[C@H](C)[C@@H](O[C@H]2C[C@@](C)(OC)[C@@H](O)[C@H](C)O2)[C@H](C)[C@@H](O[C@@H]2O[C@H](C)C[C@H](N(C)C)[C@H]2O)[C@](C)(OC)C[C@@H](C)C(=O)[C@H](C)[C@@H](O)[C@]1(C)O` [CLARITHROMYCIN] had an Inhibition index of 0.8598.
In turn, `C[C@]12CC[C@@H]3c4ccc(O)cc4CC[C@H]3[C@@H]1CC[C@@H]2O` [ESTRADIOL] displayed an Inhibition index of 0.3797.
Next, `CNC(=C[N+](=O)[O-])NCCSCc1ccc(CN(C)C)o1.Cl` [RANITIDINE HYDROCHLORIDE]: 0.09309.
Compound `C[C@]12CC[C@@H]3c4ccc(O)cc4C[C@@H](CCCCCCCCC[S+]([O-])CCCC(F)(F)C(F)(F)F)[C@H]3[C@@H]1CC[C@@H]2O` (stereo partly drawn) [FULVESTRANT] returned an Inhibition index of 0.187.
`CC(=O)O.O=C(NCC1CCCCN1)c1cc(OCC(F)(F)F)ccc1OCC(F)(F)F` (stereo not given) [FLECAINIDE ACETATE] gave an Inhibition index of 0.049.
`CN(C)[C@@H]1C(O)=C(C(N)=O)C(=O)[C@@]2(O)C(O)=C3C(=O)c4c(O)cccc4[C@@](C)(O)[C@H]3C[C@@H]12.Cl` [TETRACYCLINE HYDROCHLORIDE] returned an Inhibition index of -0.0001993.
Next, `C[C@]12CC[C@@H]3c4ccc(O)cc4CC[C@H]3[C@@H]1C[C@@H](O)[C@@H]2O` [ESTRIOL]: 0.6126; `CCC(=O)O[C@]1(C(=O)CCl)[C@@H](C)C[C@H]2[C@@H]3CCC4=CC(=O)C=C[C@]4(C)[C@@]3(F)[C@@H](O)C[C@@]21C` [CLOBETASOL PROPIONATE]: 0.2335.
`CC(=O)[C@H]1CC[C@H]2[C@@H]3CC[C@H]4C[C@H](O)CC[C@]4(C)[C@H]3C(=O)C[C@]12C` [ALFAXALONE] registered an Inhibition index of 0.7131.
The compound `CC1(C)S[C@@H]2[C@H](NC(=O)[C@@H](c3ccccc3)S(=O)(=O)O)C(=O)N2[C@H]1C(=O)O.[Na+].[Na+]` came in with an Inhibition index of 0.4594.
In turn, `CCCCOc1ccc(OCCCN2CCOCC2)cc1.Cl` [PRAMOXINE HYDROCHLORIDE] returned an Inhibition index of 0.1376.
For `CC1=C(/C=C/C(C)=C/C=C/C(C)=C/C(=O)O)C(C)(C)CCC1` [TRETINOIN] the value was 0.999.
`Nc1c2ccccc2nc2ccccc12` [AMINACRINE] returned an Inhibition index of -0.2464.
In the case of `C=CCOc1ccccc1OCC(O)CNC(C)C.Cl` (stereo not given) [OXPRENOLOL HYDROCHLORIDE], the Inhibition index was 1.632.
`CN1[C@@H]2CC[C@H]1C[C@@H](OC1c3ccccc3CCc3ccccc31)C2.O=C(O)CC(O)(CC(=O)O)C(=O)O` [DEPTROPINE CITRATE] returned an Inhibition index of -0.3511.
For `CO/N=C(\C(=O)N[C@@H]1C(=O)N2C(C(=O)OC(C)OC(C)=O)=C(COC(N)=O)CS[C@H]12)c1ccco1` (stereo not given in full) [CEFUROXIME AXETIL] the value was 0.1456; for `COc1c(-c2ccc3cc(NS(C)(=O)=O)ccc3c2)cc(-n2ccc(=O)[nH]c2=O)cc1C(C)(C)C` [DASABUVIR], 0.184; for `COc1cc(C)c(/C=C/C(C)=C/C=C/C(C)=C/C(=O)O)c(C)c1C` [ACITRETIN], 0.2609.
In turn, `Nc1nc2[nH]cc(CCc3ccc(C(=O)N[C@@H](CCC(=O)[O-])C(=O)[O-])cc3)c2c(=O)[nH]1.[Na+].[Na+]` [PEMETREXED DISODIUM] returned an Inhibition index of 0.05416.
